A short description of experiment [1]: HepG2 liver cancer cell viability effects, profiling panel, resazurin fluorescence, 24 h, PK04 Diversity Set (AID 1172). As to conditions: higher = more signal.
Experiment [2] in a line: basal S. cerevisiae growth modulation, no modifier, primary screen, OD600, strain BY4716, 24 h, basal condition (AID 1173). The conditions noted are these: OD600, 24 h, higher = more signal, called active from +8 up or from −8 down.
Experiment [3] is described as follows: MM1S myeloma cell viability, profiling panel, resazurin fluorescence, basal, 24 h, PK04 Diversity Set (AID 1174).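 Note: MM1S multiple myeloma cell line.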 The conditions noted are these: higher = more signal, called active from +8 up or from −8 down.
Experiment [4] has as its target Dihydroorotate dehydrogenase (quinone), mitochondrial (Plasmodium falciparum (isolate 3D7)) (UniProt Q08210). Kind of experiment: PfDHODH enzyme inhibitors, primary screen, biochemical, C-terminal His tag, absorbance 600 nm (AID 1175).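 Note: recombinant parasite enzyme with a five histidine tag at its C terminus.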 The conditions noted are these: DCIP absorbance 600 nm, higher = more signal, called active from +8 up or from −8 down.
The nature of experiment [5]: P. aeruginosa biofilm formation inhibitors, primary screen, strain PAO1, LB-PBS medium, absorbance 600 nm (AID 1176). The conditions noted are these: P. aeruginosa PAO1 growth/biofilm, A600, 12 h; higher = more signal.
Experiment [6] is described as follows: S. cerevisiae RM11-1a growth modifiers, primary screen, strain RM11-1a, OD600, basal, 24 h (AID 1177).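 Note: cultures grown under basal conditions with no added stressor.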 The conditions noted are these: OD600, 24 h, higher = more signal, called active from +8 up or from −8 down.
Experiment [7] can be described thus: E. coli acrAB mutant growth effects, primary screen, E. coli filamentation inducers, strain DRC39, OD650, 24 h (AID 1178).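 Note: growth measured as culture turbidity by optical density at 650 nm.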 As to conditions: higher = more signal, called active from +8 up or from −8 down.
Experiment [8] can be described thus: E. coli acrAB mutant growth effects, primary screen, E. coli filamentation inducers, strain DRC39, OD650, 48 h (AID 1179).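 Note: screen aims at cell division blockers that make cells filament.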 The conditions noted are these: E. coli DRC39 delta-acrAB growth, higher = more signal, called active from +8 up or from −8 down.
A short description of experiment [9]: RPMI8226 myeloma cell viability, profiling panel, resazurin fluorescence, basal, 24 h, PK04 Diversity Set (AID 1180).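 Note: RPMI8826 multiple myeloma cell line at 5000 cells per well.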 As to conditions: higher = more signal.
The target of experiment [10] is E3 ubiquitin-protein ligase XIAP (Homo sapiens) (UniProt P98170). The experiment can be described thus: XIAP binders, primary screen, biophysical, small-molecule microarray, fluorescence 635 nm (AID 1181).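 Note: score merges 667 nm emission and signal to noise over triplicate slides.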 As to conditions: small-molecule microarray binding, higher = more signal.
Sequence of E3 ubiquitin-protein ligase XIAP (Homo sapiens) (P98170 whole entry, looked up): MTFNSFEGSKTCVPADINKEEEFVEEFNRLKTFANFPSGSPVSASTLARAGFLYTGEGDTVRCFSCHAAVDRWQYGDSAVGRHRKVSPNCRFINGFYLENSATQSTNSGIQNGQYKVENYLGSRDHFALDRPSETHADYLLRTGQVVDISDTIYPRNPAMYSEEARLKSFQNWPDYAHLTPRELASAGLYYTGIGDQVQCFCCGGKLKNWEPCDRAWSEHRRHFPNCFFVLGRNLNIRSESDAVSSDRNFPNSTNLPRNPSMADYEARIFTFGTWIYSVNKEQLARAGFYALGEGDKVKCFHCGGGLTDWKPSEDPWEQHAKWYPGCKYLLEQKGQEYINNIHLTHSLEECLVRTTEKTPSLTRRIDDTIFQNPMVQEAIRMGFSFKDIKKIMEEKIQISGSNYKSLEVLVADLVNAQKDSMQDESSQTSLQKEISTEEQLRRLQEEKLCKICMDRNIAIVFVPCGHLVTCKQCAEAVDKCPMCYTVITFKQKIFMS
For experiment [11], the system named is XIP peptide (Xip251-270) binding. Kind of experiment: small-molecule binders of XIP peptide, primary screen, biochemical, small-molecule microarray, fluorescence 635/667 nm, 0.1 µg/mL protein (AID 1182). The conditions noted are these: fluorescent protein binding, 635 nm, higher = more signal, called active from +8 up or from −8 down.
In the next experiment the test system is XIP peptide (Xip251-270). Kind of experiment: small-molecule binders of XIP peptide, primary screen, biochemical, small-molecule microarray, fluorescence 635/667 nm, 0.5 µg/mL protein (AID 1183). The conditions noted are these: small-molecule microarray binding, fluorescence 635 nm; higher = more signal.
Experiment [12] in a line: Plasmodium falciparum growth inhibition, primary screen, strain 3D7, DAPI fluorescence, 100 nL (AID 1184).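 Note: parasites grown inside human red blood cells in medium with human serum.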 The conditions noted are these: P. falciparum 3D7 growth, 3 d, higher = more signal.
The target of experiment [13] is Homeobox protein Hox-A13 (Mus musculus) (UniProt Q62424). The experiment can be described thus: inhibitors of HoxA13-DNA binding, primary screen, biochemical, fluorescence polarization, labeled oligonucleotide (AID 1185). As to conditions: 15 min, higher = more signal, called active from +8 up or from −8 down.
Sequence of Homeobox protein Hox-A13 (Mus musculus) (Q62424 whole entry, looked up): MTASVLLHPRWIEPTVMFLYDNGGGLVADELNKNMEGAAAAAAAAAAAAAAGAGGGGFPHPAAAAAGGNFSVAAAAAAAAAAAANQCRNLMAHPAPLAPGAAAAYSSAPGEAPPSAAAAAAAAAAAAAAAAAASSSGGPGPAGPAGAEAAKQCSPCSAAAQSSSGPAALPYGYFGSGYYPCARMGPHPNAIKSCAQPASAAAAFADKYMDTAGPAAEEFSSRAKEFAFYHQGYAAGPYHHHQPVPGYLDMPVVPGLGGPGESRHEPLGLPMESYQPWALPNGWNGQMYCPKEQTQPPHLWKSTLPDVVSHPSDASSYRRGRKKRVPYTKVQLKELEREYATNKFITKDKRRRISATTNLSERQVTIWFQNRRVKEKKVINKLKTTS
A short description of experiment [14]: inhibitors of hydroxyurea-induced Chk1 phosphorylation, primary screen, imaging, HeLa, phospho-Chk1 antibody, percent positive cells (AID 1186). As to conditions: hydroxyurea-induced phospho-Chk1 immunofluorescence imaging, higher = more signal.
Experiment [15] can be described thus: inhibitors of hydroxyurea-induced Chk1 phosphorylation, primary screen, imaging, HeLa, phospho-Chk1 nuclear intensity (AID 1187). The conditions noted are these: hydroxyurea-induced phospho-Chk1 immunofluorescence imaging, higher = more signal.

Calls of active or inactive are those of the source. Unless noted, the rule behind the calls is not given here.

Sequence of Dihydroorotate dehydrogenase (quinone), mitochondrial (Plasmodium falciparum (isolate 3D7)) (Q08210 whole entry, looked up): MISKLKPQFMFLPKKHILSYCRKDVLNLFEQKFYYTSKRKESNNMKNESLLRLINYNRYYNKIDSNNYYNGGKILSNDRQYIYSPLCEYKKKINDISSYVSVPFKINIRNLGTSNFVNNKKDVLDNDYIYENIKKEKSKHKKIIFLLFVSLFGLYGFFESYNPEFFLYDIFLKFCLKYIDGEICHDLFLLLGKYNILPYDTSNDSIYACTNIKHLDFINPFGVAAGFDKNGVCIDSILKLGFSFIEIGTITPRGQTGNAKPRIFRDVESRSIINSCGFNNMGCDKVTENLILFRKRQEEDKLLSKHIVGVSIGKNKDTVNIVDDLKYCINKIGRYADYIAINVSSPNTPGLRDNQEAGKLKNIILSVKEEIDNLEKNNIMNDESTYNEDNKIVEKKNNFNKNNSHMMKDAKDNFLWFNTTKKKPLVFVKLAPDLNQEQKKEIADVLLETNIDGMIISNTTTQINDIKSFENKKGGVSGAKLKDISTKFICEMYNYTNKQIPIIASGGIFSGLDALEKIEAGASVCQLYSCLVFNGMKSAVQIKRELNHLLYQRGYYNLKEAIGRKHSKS

Turning to `CC1CC/C=C\[C@H]2OC34C=CCN(CCN5CCOCC5)C(=O)[C@H]3N(CCCCCO)C(=O)[C@@H]4C2C(=O)O1` (some centres undefined), the z-score in experiment [1] was -0.693; in experiment [2], -0.501 (inactive); in experiment [3], 0.183 (inactive); in experiment [5] it was -0.456 (inactive); in experiment [6], 0.0357 (inactive); in [7], 0.408 (inactive). The z-score in experiment [8] was 0.45 (inactive); in experiment [9] it was -0.977; in [12], -0.143; in [13], -5.32 (inactive); in experiment [14], -0.0913 (inactive); in experiment [15], -0.364 (inactive). In addition, the composite z-score in experiment [4] is 1.07 (inactive); in experiment [10] it was 0.33; in experiment [11], -0.173 (inactive); with XIP peptide (Xip251-270) it was -1.32.
On to `O=P(NCC1(CC2(c3ccccc3)CO2)CC1)(c1ccccc1)c1ccccc1` (centres undefined), for which the z-score was -0.293 in [1]; 1.19 (inactive) in experiment [2]; -0.242 (inactive) in experiment [3]; 0.191 (inactive) in experiment [5]; 2.7 (inactive) in [6]; -0.191 (inactive) in experiment [7]. Also, the z-score is -0.0173 (inactive) in experiment [8]; 0.0301 in experiment [9]; 0.561 in experiment [12]; -3.26 (inactive) in [13]; -0.124 (inactive) in [14]; -0.208 (inactive) in experiment [15]. In addition, the composite z-score in [4] is -0.402 (inactive); in [10] it was -0.102; in experiment [11], 0.588 (inactive); with XIP peptide (Xip251-270), 0.822.
Regarding `COc1ccc([Si](C)(C)[C@H]2[C@H](CCO)O[C@@]3(C(=O)N(Cc4cccc(N5C(=O)c6cccc7cccc5c67)c4)c4ccccc43)[C@@H]2C)cc1`, the z-score was -2.42 in [1]; 1.18 (inactive) in [2]; -4.22 (inactive) in experiment [3]; 1.51 (inactive) in experiment [5]; 4.72 (inactive) in experiment [6]; 0.0827 (inactive) in experiment [7]. For the same compound, the z-score is -0.511 (inactive) in experiment [8]; -4.88 in experiment [9]; -2.82 in [12]; -1.61 (inactive) in experiment [13]; -0.283 (inactive) in experiment [14]; -0.304 (inactive) in [15]. The composite z-score in experiment [4] was 0.763 (inactive); in experiment [10], 0.224; in [11], 0.834 (inactive); with XIP peptide (Xip251-270) it was 0.512.
On to `Cc1ccc(S[C@]2(C(=O)NCC(C)C)CC(=O)N(Cc3ccccc3)[C@@H]2c2ccc(CO)cc2)cc1`, for which the z-score was 0.408 in experiment [1]; -0.841 (inactive) in [2]; 0.559 (inactive) in [3]; 0.525 (inactive) in experiment [5]; -0.341 (inactive) in experiment [6]; 0.298 (inactive) in [7]. In addition, the z-score was -0.667 (inactive) in [8]; 0.505 in experiment [9]; -0.894 in experiment [12]; -2.95 (inactive) in [13]; 0.306 (inactive) in experiment [14]; -0.141 (inactive) in experiment [15]. Further, the composite z-score in experiment [4] was -0.586 (inactive); in experiment [10], 0.104; in experiment [11] it was 1.34 (inactive); with XIP peptide (Xip251-270), 0.404.
In the case of `CN(C)CCCC[C@@H]1NC(=O)[C@H]2C[C@@H](C(=O)NCCCCCNC(=O)CS)[C@@H](c3ccc(O)cc3)N2C1=O`, the z-score in experiment [1] is -0.0707; in experiment [2], -0.691 (inactive); in [3] it was 0.518 (inactive); in [5], -0.13 (inactive); in [6], -0.158 (inactive); in experiment [7] it was -0.297 (inactive). Moreover, the z-score in experiment [8] was 0.326 (inactive); in [9], 0.108; in experiment [12] it was -0.282; in experiment [13] it was -2.09 (inactive); in [14], 0.358 (inactive); in [15], 0.155 (inactive). The composite z-score in experiment [4] is 0.419 (inactive); in experiment [10], -0.0344; in experiment [11] it was -0.276 (inactive); with XIP peptide (Xip251-270), 0.903.
Turning to `CCOC(=O)C1=CC[C@@H](c2ccccc2)N(S(=O)(=O)c2ccc(C)cc2)[C@H]1c1ccc(C#N)cc1`, the z-score in experiment [1] is 0.162; in experiment [2] it was 1.5 (inactive); in experiment [3], -0.116 (inactive); in [5] it was 0.381 (inactive); in experiment [6], -0.299 (inactive); in [7] it was -0.604 (inactive). The z-score is -0.288 (inactive) in [8]; -1.4 in [9]; -1.95 in experiment [12]; 0.426 (inactive) in experiment [13]; 0.972 (inactive) in [14]; 0.136 (inactive) in experiment [15]. The composite z-score in experiment [4] was -0.0753 (inactive); in experiment [10], 0.0123; in experiment [11], 0.432 (inactive); with XIP peptide (Xip251-270), 0.728.
For `[N-]=[N+]=NCc1ccccc1[C@@H]1OC(c2ccc(OCCCO)cc2)=N[C@]1(Cc1ccccc1)C(=O)O`, the z-score in experiment [1] was 1.18; in experiment [2], -3.03 (inactive); in [3], 0.615 (inactive); in experiment [5], 0.466 (inactive); in experiment [6], 0.703 (inactive); in experiment [7], 0.305 (inactive). The z-score in experiment [8] is -0.108 (inactive); in [9] it was 0.469; in experiment [12], 0.615; in experiment [13] it was -4.89 (inactive); in experiment [14], 0.412 (inactive); in experiment [15] it was 0.595 (inactive). For the same compound, the composite z-score was -0.101 (inactive) in experiment [4], -0.0731 in experiment [10], 0.078 (inactive) in experiment [11] and 0.859 in the experiment on XIP peptide (Xip251-270).
As to `COC(=O)[C@@]1(Cc2ccc(OC)cc2)[C@H]2c3cc(C(=O)N4CCCC4)n(C[C@H](O)CO)c3C[C@H]2CN1C(=O)c1ccccc1`, the z-score in experiment [1] was -0.0006; in experiment [2], 1.92 (inactive); in [3] it was -0.579 (inactive); in [5], -0.306 (inactive); in [6], 1.04 (inactive); in experiment [7] it was 0.305 (inactive). For the same compound, the z-score in [8] is 0.644 (inactive); in experiment [9] it was -0.595; in experiment [12] it was -1.17; in experiment [13], -5.13 (inactive); in [14] it was 0.0578 (inactive); in experiment [15] it was -0.0868 (inactive). For the same compound, the composite z-score in [4] was -0.475 (inactive); in [10], -0.0251; in experiment [11], 0.883 (inactive); with XIP peptide (Xip251-270), -0.197.
Regarding `CN1C(=O)C2C(C1=O)C1C=C(c3ccc(CO)cc3)C2C(C2CC2)N1Cc1cc2c(cc1Br)OCO2` (centres undefined), the z-score is -0.698 in [1]; -2.01 (inactive) in experiment [2]; -1.31 (inactive) in experiment [3]; 0.0061 (inactive) in [5]; -0.889 (inactive) in experiment [6]; 0.101 (inactive) in experiment [7]. Further, the z-score is -0.0102 (inactive) in experiment [8]; -1.47 in [9]; -2.16 in [12]; -4.5 (inactive) in experiment [13]; -0.369 (inactive) in experiment [14]; -0.327 (inactive) in experiment [15]. Moreover, the composite z-score is -2.33 (inactive) in [4], 0.111 in [10], 2.71 (inactive) in [11] and 0.832 with XIP peptide (Xip251-270).
